Bioassay records as filed in PubChem.
Only some compounds are listed: those with a hit (about 2.6% of all), similar ones and a draw of the others.
AmpC inh det: Promiscuous and Specific Inhibitors of AmpC Beta-Lactamase (assay with detergent); AID 584, 2007; Potency, µM (series often up to 28.7 µM); 0.09% of 71,000 active; purified AmpC, nitrocefin hydrolysis with detergent; P00811; active = well fitted curve in the direction sought with a large enough effect; inconclusive = small, poorly fitted or top-dose-only effect
Target sequence (P00811 whole entry, looked up): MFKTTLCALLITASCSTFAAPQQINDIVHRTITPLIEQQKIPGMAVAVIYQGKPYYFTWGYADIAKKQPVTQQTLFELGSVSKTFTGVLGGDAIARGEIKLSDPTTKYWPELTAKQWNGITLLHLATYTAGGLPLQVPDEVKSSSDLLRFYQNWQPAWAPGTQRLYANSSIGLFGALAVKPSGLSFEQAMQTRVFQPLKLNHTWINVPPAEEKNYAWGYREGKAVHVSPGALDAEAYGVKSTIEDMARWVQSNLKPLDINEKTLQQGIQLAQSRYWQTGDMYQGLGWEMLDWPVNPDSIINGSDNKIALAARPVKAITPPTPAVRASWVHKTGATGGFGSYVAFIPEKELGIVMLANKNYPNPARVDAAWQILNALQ
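E. coli AmpC (5.3 nM) in 20 mM phosphate pH 7.0 with 0.01% Triton X-100, preincubated 15 min RT with compound; nitrocefin (2 uL of 800 uM stock) hydrolysis followed by 480 nm absorbance every 20 s over 4 min.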
AmpC inh no det: Promiscuous and Specific Inhibitors of AmpC Beta-Lactamase (assay without detergent); P00811; AmpC nitrocefin hydrolysis, absorbance 480 nm, no detergent; Potency, µM (doses to about 28.7 µM); 1.8% of 71,000 active
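AmpC, 20 mM phosphate pH 7.0; 15 min cpd preinc, RT; start with nitrocefin (800 uM stock); A480 kinetic read, 20 s intervals, 4 min. No-enzyme wells = negative control.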
LT uptake inh: qHTS Assay for Anthrax Lethal Toxin Internalization | Cells, anthrax lethal toxin internalization, FRET ratio (460/530) | Potency, µM (series often up to 40 µM), actives largely listed as inhibitors | 0.67% of 70,000 active | AID 912, 2007; note: nearly all actives have a fitted effect of over 50% in size
Prx2 Sm inh: Schistosoma Mansoni Peroxiredoxins (Prx2); Potency, µM; Schistosoma mansoni peroxiredoxin 2 (Prx2); 0.07% of 65,000 active; AID 448, 2006; S. mansoni Prx2 activity coupled to TGR/GSH (TGR is thioredoxin glutathione reductase), NADPH fluorescence loss, qHTS
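Prx2 activity was followed as the loss of NADPH fluorescence (ex 365/em 450 nm), read every 30 sec for 8 min after H2O2 start. The enzyme mix (50 nM Prx2, 25 nM TGR, GSH, NADPH; pH 7.4 phosphate buffer) was incubated with compound for 15 min at room temperature first.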
Large screens that a line does not name were inactive; [ ] = dose if it differs, or a comment. Unless noted, calls come from the whole dose curve.

COc1ccccc1NC(=O)c1nnn(CC(=O)Nc2ccccc2)c1N	none
CN(C(=O)c1ccc2c(=O)n3c(nc2c1)CCCCC3)c1ccccc1	none
CCCCN(CC)CCNc1c(N2CCN(C(=O)OCC)CC2)c(=O)c1=O	none
CCSC1(SCC)N=C(N)C2(C#N)C(c3ccccc3)NC3=C(CCC3)C12C#N (stereo unspecified)	LT uptake inh inconclusive
CCc1ccccc1S(=O)(=O)Cc1ccc(C(=O)NC(C)C)o1	none
Cc1csc(NC(=O)C(CC(C)C)NS(=O)(=O)c2ccc3c(c2)oc(=O)n3C)n1 (stereo unspecified)	AmpC inh no det 4µM[single pt active]
N#Cc1nc(-c2ccccc2F)oc1NC1CCCCC1	AmpC inh no det 4µM[single pt active], LT uptake inh inconclusive
Cc1nn(-c2ccccc2)c(Cl)c1C(=O)N1CCN(c2ncnc3c2cnn3-c2ccccc2)CC1	LT uptake inh 6.31µM
COc1ccc(S(=O)(=O)Cc2ccc(C(=O)NC(C)C)o2)cc1	none
COc1ccc(CN2C(=O)c3ccccc3C2C(=O)NCc2cccnc2)c(OC)c1 (stereo unspecified)	none
O=C(Nc1ccc(Cl)cc1)N(Cc1cccs1)Cc1cccs1	AmpC inh no det 5µM (no result: Prx2 Sm inh)
COc1ccc(-c2nc(CS(=O)CC(=O)NCc3ccco3)c(C)o2)cc1 (stereo unspecified)	AmpC inh no det 4µM[single pt active]
COCC(=O)Nc1c(I)c(C(=O)NC[C@@H](O)CO)c(I)c(C(=O)N(C)C[C@@H](O)CO)c1I	none
COc1ccccc1-c1cc(N)n(S(=O)(=O)c2ccc(F)c(C)c2)n1	AmpC inh no det 20µM[single pt active], LT uptake inh inconclusive
O=C1c2cccnc2C(=O)N1c1cccc(-c2nc3ccccc3o2)c1	none
O=C(C1CCN(S(=O)(=O)c2cccc3cccnc23)CC1)N1CC=C(c2ccccc2)CC1	LT uptake inh 13µM
COc1ccc(-n2cnc3c(sc4nccc(N(C)C)c43)c2=O)cc1	none (no result: LT uptake inh)
O=C(NCc1ccc2c(c1)OCO2)c1ccc2c(=O)n(C3CCCC3)c(=O)[nH]c2c1	AmpC inh no det 7.94µM, LT uptake inh inconclusive
CC(=O)Cc1nsc(NC(=O)c2cc(-c3cccc(C(F)(F)F)c3)oc2C)n1	AmpC inh no det 16µM[single pt active]
COc1ccc(CNc2ccnc(-c3ccccc3CN(C)C)n2)c(OC)c1	none
Cc1ccc2oc(=O)c3cnn(CC(=O)N4CCCc5ccccc54)c3c2c1	none (no result: Prx2 Sm inh)
CCN1C(=O)[C@H]2[C@H]3[C@H](O)[C@H](O)C/C(=N/NC(=O)OCc4ccccc4)[C@@H]3CC[C@@H]2C1=O	none (no result: AmpC inh det, AmpC inh no det, Prx2 Sm inh)
COCCNC(=O)c1ccc(CS(=O)(=O)c2ccc(OC)cc2)o1	AmpC inh no det 3.98µM[single pt active]
COc1cccc(NC(=O)n2nc(N)cc2-c2ccc(Cl)cc2)c1	AmpC inh no det 4µM[single pt active], LT uptake inh inconclusive
CC(=O)NCCNc1nc(-c2ccc(N(C)C)cc2)nc2ccccc12	LT uptake inh inconclusive
CCOC(=O)c1cnc2c(C#N)c(C)nn2c1-c1ccccc1	AmpC inh no det 4µM[single pt active] (no result: Prx2 Sm inh)
Cc1nc2c3ccccc3n(CC#N)c(=O)n2n1	AmpC inh no det 2.5µM[single pt active]
S=C=Nc1cccc(C2(N3CCCCC3)CCCCC2)c1	LT uptake inh 13µM
CCOc1ccc2nc(NC(=O)CN3CCC(n4nnc5cc(F)ccc54)CC3)sc2c1	LT uptake inh 13µM
O=c1c(-c2ccc(F)cc2)nc2cnc(N3CCOCC3)nc2n1Cc1ccc(F)cc1	LT uptake inh inconclusive
Cn1c(=O)oc2cc(S(=O)(=O)N3CCC(C(=O)NCC4COc5ccccc5O4)CC3)ccc21 (stereo unspecified)	AmpC inh no det 4µM[single pt active]
O=C(C1CCCN(S(=O)(=O)c2cccs2)C1)N1CCC(N2CCCCC2)CC1 (stereo unspecified)	AmpC inh no det 3.98µM[single pt active]
Cc1ccc(OCC(=O)Nc2ccc(S(=O)(=O)Nc3onc(C)c3C)cc2)cc1	none
O=C(C1CCCN1S(=O)(=O)c1cccc2cccnc12)N1CCc2ccccc21 (stereo unspecified)	none
COc1ccc2nc(NC(=O)C3CCCN(S(=O)(=O)c4c(C)noc4C)C3)sc2c1 (stereo unspecified)	AmpC inh no det 4µM[single pt active], LT uptake inh inconclusive
COc1ccc(CCNc2oc(-c3ccc(C)cc3)nc2C#N)cc1OC	AmpC inh no det 4µM[single pt active]
CCN(CC)CCNC(=O)Cn1nc(Cc2cccnc2)c2ccccc2c1=O	AmpC inh no det 3.98µM[single pt active], LT uptake inh inconclusive
Cc1noc(NS(=O)(=O)c2ccc(NC(=O)CSc3ncccn3)cc2)c1C	Prx2 Sm inh 6.8
CNC(=O)[C@@H]1O[C@@H](n2cnc3c(N)ncnc32)[C@@H](O)[C@H]1O	none
COc1cccc2c1[C@@H]1CN(CCCCn3c(=O)[nH]c4c(sc5ncc(-c6ccccc6)nc54)c3=O)C[C@H]1CO2	LT uptake inh 25µM
N#Cc1cccc(-c2nccc(NCc3cccnc3)n2)c1	AmpC inh det 10µM, AmpC inh no det 5.01µM
N[C@@]1(C(=O)O)CCC[C@@H]1C(=O)O	none
Cn1c(=O)c2cc(S(=O)(=O)N3CCOCC3)ccc2n(C)c1=O	none
ClCCl	none (no result: Prx2 Sm inh)
CCOC(=O)N1CCN(C(=O)c2cnn3ccccc23)CC1	AmpC inh no det 4µM[single pt active]
CN1CCN(C(=O)C2CCN(S(=O)(=O)c3ccc4c(c3)oc(=O)n4C)CC2)CC1	AmpC inh no det 4µM[single pt active]
O=c1[nH]c(CN2CCc3ccccc32)nc2scc(-c3cccs3)c12	AmpC inh no det 0.794µM, LT uptake inh inconclusive
C[C@H](CC(C#N)(c1ccccc1)c1ccccc1)N1CCCCC1	none
O=C(Nc1ccc(F)c(Cl)c1)c1ccc2c(=O)n3c(nc2c1)CCCCC3	none
Nc1ccc2cc3ccccc3cc2c1	AmpC inh no det 2.5µM, LT uptake inh inconclusive (no result: Prx2 Sm inh)
COc1cccc(NC(=O)CSc2nc(N)cc(N)n2)c1	none
Cc1noc(C)c1S(=O)(=O)N(CC(=O)NCc1ccc2c(c1)OCO2)c1ccc(C(C)C)cc1	LT uptake inh 5µM
CCCSc1nc(C)cc(=O)[nH]1	none
COC(=O)c1ccccc1NC(=O)N1CCN(C/C=C/c2ccccc2)CC1	none
O=c1[nH]cnc2scc(-c3cccs3)c12	none (no result: LT uptake inh)
CC(=O)Nc1nc(-c2ccc(Br)s2)cs1	AmpC inh no det 13µM
Cc1ccc(S(=O)(=O)O[C@H]2C[C@@H](C(C)(C)C)CC[C@@H]2c2ccccc2)cc1	LT uptake inh inconclusive
CN(Cc1ccco1)C(=O)C(Cc1ccccc1)NS(=O)(=O)c1ccc2c(c1)CCC(=O)N2 (stereo unspecified)	AmpC inh no det 3.98µM[single pt active]
O=C(NCCN1CCN(C(=O)NC2CCCCC2)CC1)NC1CCCCC1	none
COc1ccccc1N1CCN(c2cc(=O)n(-c3ccc(Cl)cc3)c(=O)[nH]2)CC1	none
O=C(CCCn1c(=O)[nH]c2ccccc2c1=O)NC1CCCCCC1	none
O=C1C2C3C=CC(C3)C2C(=O)N1CCCCN1C(=O)C2C3C=CC(C3)C2C1=O (stereo unspecified)	none
